The record followed here is PubChem BioAssay (EPA / NIEHS).

Records with an inconclusive call do not appear. The source holds several records for some structures; these can differ, active in one and inactive in another. Activity calls are given as the source filed them. Rule for the calls, unless noted: active = hit-call score of the fitted dose curve at least 0.9, where 1 is the maximum; inconclusive = response in the unintended direction; inactive = score below 0.9.

Read-out in assay [1]: Thyroid Hormone Responsive (THRSP), THRSP (gene 7069)
Kind of assay: LTEA_HepaRG_THRSP: Life Technologies and Expression Analysis (LTEA) Assay for Thyroid Hormone Responsive (THRSP) using HepaRG (AID 2283536; active = hit-call score of the fitted dose curve at least 0.9, where 1 is the maximum; inactive = score below 0.9). To be noted: mRNA level, 48 h; actives raise or lower the signal. The method, boiled down: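 Differentiated HepaRG cells treated 48 h in serum-free induction medium with 8 half-log concentrations up to 100 uM (0.5% DMSO), duplicates. THRSP mRNA by TaqMan qRT-PCR normalised to ACTB, GAPDH, POLR2A; bidirectional fit versus DMSO.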

Read-out in assay [2]: Cellular tumor antigen p53 (Homo sapiens) (UniProt P04637)
Kind of assay: LTEA_HepaRG_TP53: Life Technologies and Expression Analysis (LTEA) Assay for Tumor Protein P53 (TP53) using HepaRG (AID 2283537; active = hit-call score of the fitted dose curve at least 0.9, where 1 is the maximum; inactive = score below 0.9). The following applies: mRNA level, 48 h; actives raise or lower the signal. In outline: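 HepaRG, 48 h exposure, top 100 uM, half-log 8-point, 0.5% DMSO vehicle, duplicates. Read: TP53 mRNA by TaqMan qRT-PCR, normalised to ACTB/GAPDH/POLR2A; bidirectional fit vs DMSO.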

Read-out in assay [3]: UDP glucuronosyltransferase (UGT1A1), UGT1A1 (gene 54658)
Kind of assay: LTEA_HepaRG_UGT1A1: Life Technologies and Expression Analysis (LTEA) Assay for UDP glucuronosyltransferase (UGT1A1) using HepaRG (AID 2283538; active = hit-call score of the fitted dose curve at least 0.9, where 1 is the maximum; inactive = score below 0.9). The following applies: mRNA level, 48 h; actives raise or lower the signal. The method, boiled down:
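Human liver HepaRG cultures receive test chemical for 48 h, up to 100 uM in 0.5% DMSO, with phenobarbital induction controls. UGT1A1 mRNA is measured by qRT-PCR and normalized to ACTB, GAPDH and POLR2A.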

Read-out in assay [4]: UDP glucuronosyltransferase (UGT1A6), UGT1A6 (gene 54578)
As to the kind of experiment: LTEA_HepaRG_UGT1A6: Life Technologies and Expression Analysis (LTEA) Assay for UDP glucuronosyltransferase (UGT1A6) using HepaRG (AID 2283539; active = hit-call score of the fitted dose curve at least 0.9, where 1 is the maximum; inactive = score below 0.9). To be noted: mRNA level, 48 h; actives raise or lower the signal. The method, boiled down:
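Expression was quantified by TaqMan qRT-PCR on Fluidigm arrays with ACTB/GAPDH/POLR2A normalization and bidirectional fitting against 0.5% DMSO. HepaRG cells (~100,000/well) were treated in duplicate for 48 h at eight half-log concentrations up to 100 uM in serum-free induction medium.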

Read-out in assay [5]: X-box binding protein 1 (XBP1), XBP1 (gene 7494)
Kind of assay: LTEA_HepaRG_XBP1: Life Technologies and Expression Analysis (LTEA) Assay for X-box binding protein 1 (XBP1) using HepaRG (AID 2283540; active = hit-call score of the fitted dose curve at least 0.9, where 1 is the maximum; inactive = score below 0.9). The following applies: mRNA level, 48 h; actives raise or lower the signal. In outline:
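XBP1 transcript by qRT-PCR (housekeeping-normalized: ACTB, GAPDH, POLR2A) after 48 h chemical treatment of HepaRG cells, 8-point half-log series topping at 100 uM, vehicle 0.5% DMSO. Gain and loss of signal fitted relative to DMSO.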

The nature of assay [6]: LTEA_HepaRG_LDH_cytotoxicity: Cytotoxicity Assessment in the Life Technologies and Expression Analysis (LTEA) Assay (AID 2283563).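 For AC50: LDH activity released into spent culture medium as a marker of cell death.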 The method, boiled down: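 LDH release into culture medium read after 48 h chemical treatment of HepaRG cells. Duplicate wells, eight-point half-log series topping at 100 uM, 0.5% DMSO vehicle and baseline.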
Assay [7] in a line: TOX21_p53_BLA_p2_viability: Viability Assessment in the Tox21 HCT-116 p53 Agonism Beta-lactamase Assay, Phase 2 (AID 2283591).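 Note: compound exposure lasted 16 h at 37 °C; actives lower the ATP signal meaning cytotoxicity.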 In outline: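 HCT116 p53-bla cells, 4000/well, dosed after 5 h plating (217-fold dilution of DMSO stocks) and incubated 16 h at 37C. Viability taken as cellular ATP by CellTiter-Glo luminescence after 30 min RT; signal loss marks cytotoxicity.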
Assay [8] concerns the target Cellular tumor antigen p53 (Homo sapiens) (UniProt P04637). As to the kind of experiment: TOX21_p53_BLA_p2_ratio: Tox21 HCT-116 p53 Agonism Beta-lactamase Assay, Ratio, Phase 2 (AID 2283592). The method, boiled down: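 Gain-of-signal p53 agonism was scored from the beta-lactamase FRET ratio (460/530 nm, 405 nm excitation) in HCT116 cells treated 16 h at 37C, 5% CO2, with DMSO serving as negative control and baseline.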

The nature of assay [9]: TOX21_p53_BLA_p3_viability: Viability Assessment in the Tox21 HCT-116 p53 Agonism Beta-lactamase Assay, Phase 3 (AID 2283593).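 Note: cells exposed to compound for 16 h before reading.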 The method, boiled down: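 HCT116 cells, 4000/well, dosed 5 h after plating by pin transfer (217-fold dilution from DMSO stock) and incubated 16 h at 37C, 5% CO2. Viability read as ATP luminescence with CellTiter-Glo after 30 min at room temperature.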

In assay [10] the target is Cellular tumor antigen p53 (Homo sapiens) (UniProt P04637). Kind of assay: TOX21_p53_BLA_p3_ratio: Tox21 HCT-116 p53 Agonism Beta-lactamase Assay, Ratio, Phase 3 (AID 2283596). In outline:
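HCT116 p53-bla cells (4000/well) given compound in DMSO (217-fold dilution) after 5 h, incubated 16 h at 37C. CCF4-AM substrate 2 h at room temperature; 460/530 nm emission ratio, gain fitted against DMSO.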

A short description of assay [11]: TOX21_p53_BLA_p4_viability: Viability Assessment in the Tox21 HCT-116 p53 Agonism Beta-lactamase Assay, Phase 4 (AID 2283597).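 Note: hits lower the luminescence signal meaning cytotoxicity.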 In outline:
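Following a 16 h exposure at 37C, the treated HCT116 wells were first read for the FRET ratio. They were then lysed with CellTiter-Glo, and ATP luminescence was recorded after 30 min at room temperature.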

Assay [12] addresses Cellular tumor antigen p53 (Homo sapiens) (UniProt P04637). Kind of assay: TOX21_p53_BLA_p5_ratio: Tox21 HCT-116 p53 Agonism Beta-lactamase Assay, Ratio, Phase 5 (AID 2283599). The method, boiled down:
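HCT-116 p53-bla cells (4000/well) plated 5 h, dosed with compound (217-fold DMSO dilution) for 16 h at 37 C; CCF4-AM substrate 2 h at room temperature. Activity is the 460/530 nm emission ratio (405 nm excitation), fitted in gain-of-signal direction versus DMSO.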

Assay [13] in a line: TOX21_p53_BLA_p5_viability: Viability Assessment in the Tox21 HCT-116 p53 Agonism Beta-lactamase Assay, Phase 5 (AID 2283600). The method, boiled down:
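After the 460/530 nm beta-lactamase measurement, the wells received an ATP-detection luciferase reagent; signal was read 30 min later at RT. Compound treatment lasted 16 h on cells pre-incubated 5 h post-seeding.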

Assay [14] concerns the target Cellular tumor antigen p53 (Homo sapiens) (UniProt P04637). As to the kind of experiment: TOX21_p53_BLA_p4_ratio: Tox21 HCT-116 p53 Agonism Beta-lactamase Assay, Ratio, Phase 4 (AID 2283601). In outline:
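HCT-116 p53 beta-lactamase reporter cells (4000/well) preincubated 5 h, then compound (217-fold dilution of DMSO stock) for 16 h at 37C. CCF4-AM substrate added 2 h at room temperature; 460/530 nm emission ratio fitted upward versus DMSO.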

Assay [15] can be described thus: Tanguay_ZF_120hpf_MORT_legacy: (Legacy) Oregon State University Tanguay Lab 120 Hour Post-fertilization zebrafish Assay for Mortality (AID 2283633). In outline: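 Static waterborne exposure from 6 to 120 hpf at 28C of single dechorionated wild-type (5D) embryos per well, 0.64% DMSO final. Death recorded present/absent by brightfield at 24 and 120 hpf.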
Assay [16] can be described thus: Tanguay_ZF_120hpf_YSE_legacy: (Legacy) Oregon State University Tanguay Lab 120 Hour Post-fertilization zebrafish Assay for Yolk Sac Edema (AID 2283634). In outline:
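Presence or absence of yolk sac edema was recorded at 120 hpf in surviving larvae. These were wild-type Tropical 5D embryos, chorion removed at 4 hpf, held in static exposure at 28C from 6 hpf with 0.64% DMSO vehicle.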

Assay [17] in a line: Tanguay_ZF_120hpf_AXIS_legacy: (Legacy) Oregon State University Tanguay Lab 120 Hour Post-fertilization zebrafish Assay for Body Axis Malformation (AID 2283635). The method, boiled down: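 Binary scoring of axis defects at 120 hpf under brightfield, fitted positive versus DMSO. Tropical 5D embryos, chorion removed by pronase at 4 hpf, were singly exposed in sealed, dark plates at 28C from 6 hpf; DMSO 0.64% final.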

Assay [18] can be described thus: Tanguay_ZF_120hpf_EYE_legacy: (Legacy) Oregon State University Tanguay Lab 120 Hour Post-fertilization zebrafish Assay for Eye Malformation (AID 2283636).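 Note: binary presence or absence of eye malformation scored by brightfield in 120 hpf larvae.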 The method, boiled down:
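Dechorionated Tropical 5D zebrafish embryos, one per well from 6 hpf, static exposure to 120 hpf at 28C, 0.64% DMSO. Eye malformation scored present/absent by brightfield; dead embryos not scored.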

A short description of assay [19]: Tanguay_ZF_120hpf_SNOU_legacy: (Legacy) Oregon State University Tanguay Lab 120 Hour Post-fertilization zebrafish Assay for Snout Malformation (AID 2283637). The method, boiled down: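 Dechorionated tropical 5D wild-type zebrafish embryos exposed statically from 6 to 120 hpf at 28C, one per well, in 0.64% DMSO. Snout malformation scored as present/absent by brightfield at 120 hpf; dead embryos not scored.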

A short description of assay [20]: ATG_XTT_Cytotoxicity: Cytotoxicity Assessment in the Attagene TRANS-FACTORIAL HepG2 Assay (AID 2283584). In outline:
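Viability endpoint from XTT after 24 h chemical exposure of reporter-transfected human HepG2 liver cells; signal loss fitted relative to DMSO negative control.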

Chain of Cellular tumor antigen p53 (Homo sapiens) (P04637 whole entry, looked up): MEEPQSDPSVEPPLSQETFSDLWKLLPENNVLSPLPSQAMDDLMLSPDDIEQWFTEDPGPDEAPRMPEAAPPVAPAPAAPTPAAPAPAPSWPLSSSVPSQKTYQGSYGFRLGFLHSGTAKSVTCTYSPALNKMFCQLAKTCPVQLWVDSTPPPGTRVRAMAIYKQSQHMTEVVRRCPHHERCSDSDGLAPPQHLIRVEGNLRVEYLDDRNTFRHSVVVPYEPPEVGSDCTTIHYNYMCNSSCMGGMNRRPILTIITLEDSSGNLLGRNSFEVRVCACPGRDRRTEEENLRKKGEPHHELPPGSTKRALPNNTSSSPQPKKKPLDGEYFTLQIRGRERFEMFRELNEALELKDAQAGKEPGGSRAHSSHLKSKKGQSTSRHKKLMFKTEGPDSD

Broadly, the AC50 is the midpoint of the concentration-response curve, whichever way the signal moves. Turning to `COc1cc(-c2nc(NC(=O)c3cc4cc(C)cc(C)c4n3CC(=O)O)sc2CCC2CCCCC2)c(OC)cc1Cl`, the AC50 was 6.89 µM (active) in [1]; 24.6 µM (active) in assay [2]; 7.32 µM (active) in assay [3]; 7.34 µM (active) in [4]; 19.6 µM (active) in assay [5]; 9.05 µM (active) in assay [6]. The concentration at half-maximal activity (AC50) in assay [7] was 1.65 µM (active); in assay [8], 2.2 µM (active); in assay [9], 5.1 µM (active); in [10], 7.74 µM (active); in assay [11] it was 2.1 µM (active); in [12], 9.04 µM (active). Besides, the AC50 was 3.51 µM (active) in [13] and 3.39 µM (active) in assay [14]. For the same compound, the outcome in assay [15], in assay [16], in assay [17], in assay [18] and in assay [19] was inactive.

Turning to `Nc1ccc2c(c1)C(=O)c1ccccc1C2=O`, the concentration at half-maximal activity (AC50) in assay [1] was 6.08 µM (active); in assay [2], 18.2 µM (active); in assay [3], 7.74 µM (active); in assay [5], 10.3 µM (active). Moreover, the outcome in assay [4], in [6], in [20], in [7], in [8] and in assay [9] was inactive. Besides, the outcome in assay [10], in assay [11], in [12], in assay [13], in [14] and in assay [15] was inactive. Moreover, the call in assay [16], in assay [17], in [18] and in assay [19] was inactive.

Turning to `CCOc1ccc2c(c1)C(C)=CC(C)(C)N2`, the outcome in [1], in assay [2], in assay [4], in assay [5], in [6] and in [7] was inactive. For the same compound, the outcome in assay [8], in assay [9], in assay [10], in assay [11], in [12] and in [13] was inactive. The result in assay [14], in assay [15], in [16], in assay [17] and in [18] was inactive. The AC50 in [3] is 1.61 µM (active); in [12] it was 67.7 µM (active); in [14] it was 76.6 µM (active); in assay [19] it was 19.4 µM (active).
